Experiment [1] can be described thus: anti-His antibody binders, primary screen, artefact control for SMM control protein annotation, biochemical, small-molecule microarray, 635 nm fluorescence (AID 1128).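 Note: score merges feature fluorescence with signal-to-noise for each printed compound spot.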 Particulars: anti-His Alexa647 antibody binding, higher = more signal.
The test system of experiment [2] is Human papillomavirus type 1a E7 protein (residues 1-88). As to the kind of experiment: HPV1a E7 small-molecule binders, primary screen, biochemical, small-molecule microarray, residues 1-88, 635 nm (AID 1129). Particulars: small-molecule microarray binding, fluorescence 635 nm; higher = more signal.
In experiment [3] the target is Focal adhesion kinase 1 (Homo sapiens) (UniProt Q05397). Briefly: small-molecule microarray binders of FAK, primary screen, biochemical, 635/667 nm fluorescence, BSA, DTT (AID 1130).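 Note: composite of spot emission at 667 nm and signal to noise over triplicate slides.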 The following applies: PTK2 binding, 635 nm fluorescence, higher = more signal.
The subject of experiment [4] is Fibrinogen (Alexa647-labelled). Briefly: fibrinogen binders on compound microarrays, profiling panel, artefact control for SMM control-protein annotation, biochemical, small-molecule microarray, 635/667 nm fluorescence (AID 1131).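 Note: z-score merges 667 nm fluorescence with per-spot signal-to-noise over triplicate slides.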 The following applies: fibrinogen-A647 binding fluorescence, higher = more signal.
In experiment [5] the target is Follistatin (Homo sapiens) (UniProt P19883). As to the kind of experiment: follistatin binders on small-molecule microarrays, primary screen, biochemical, small-molecule microarray, 635/667 nm fluorescence (AID 1132). Particulars: FST binding, 635 nm fluorescence, higher = more signal.
The target of experiment [6] is Fibroblast growth factor 2 (Homo sapiens) (UniProt P09038). Briefly: FGF2 binders on small-molecule microarrays, primary screen, biochemical, small-molecule microarray, 635/667 nm fluorescence (AID 1133). Particulars: small-molecule microarray binding, FGF2, fluorescence 635/667; higher = more signal.
Experiment [7] is described as follows: mitochondrial membrane potential change in A549 cells, profiling panel, cell-based, JC-1 fluorescence, basal, 24 h, 100 nL (AID 1138).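 Note: A549 lung adenocarcinoma cells under basal conditions with no added stimulus; test concentration not given here.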 The following applies: higher = more signal.
The next experiment has as its system Lefty1. Briefly: Lefty1 binders on small-molecule microarrays, primary screen, biochemical, small-molecule microarray, 635/667 nm fluorescence (AID 1139). Particulars: small-molecule microarray binding, fluorescence 635/667; higher = more signal.
Experiment [8] has as its system wheat germ agglutinin (Triticum aestivum), Alexa647-labelled. Briefly: wheat germ agglutinin binders on compound microarrays, profiling panel, artefact control for SMM control-protein annotation, biochemical, small-molecule microarray, 635/667 nm fluorescence (AID 1140).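 Note: score merges 667 nm feature emission with signal to noise over triplicate slides.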 Particulars: WGA-A647 binding, 635 nm fluorescence, higher = more signal.
The target of experiment [9] is Luciferin 4-monooxygenase (Photinus pyralis) (UniProt P08659). As to the kind of experiment: firefly luciferase enzyme inhibitors, primary screen, biochemical, luminescence, purified enzyme, 2006 set (AID 1141).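 Note: cell-free assay with purified firefly luciferase at 100 ng per well in PBS; test concentration not given here.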 Particulars: SteadyGlo luminescence, 30 min, higher = more signal, called active from +8 up or from −8 down.
Experiment [10] deals with Wnt5a (protein binding on small-molecule microarray). Briefly: Wnt5a binders on small-molecule microarray, primary screen, biophysical, 635/667 nm fluorescence (AID 1142).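 Note: fluorescence read at 667 nm with signal to noise per printed feature.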 The following applies: 635 nm fluorescence, higher = more signal.
The nature of experiment [11]: cell viability in Huh7 cells, primary screen, cytotoxicity control for HCV replication inhibitor project, CellTiter-Glo luminescence, basal, 48 h (AID 1143).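 Note: Huh7 hepatoma cells carrying a hepatitis C replication reporter with no stimulus; test concentration not given here.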 Particulars: Huh7 HCV replicon, higher = more signal, called active from +8 up or from −8 down. (In general: Cellular ATP, detected with luciferase, serves as a proxy for viable cell number.)
Experiment [12] can be described thus: P. aeruginosa biofilm formation inhibitors, primary screen, PAO1 strain, BacTiter-Glo luminescence, LB-PBS (AID 1144). Particulars: 12 h, higher = more signal.
Experiment [13] in a line: CREB reporter modulators without forskolin, primary screen, cell-based, PC12, CRE-LacZ reporter, unstimulated (AID 1145). Particulars: no forskolin, luminescence, 4.5 h, higher = more signal, called active from +8 up or from −8 down.
The nature of experiment [14]: CREB reporter modulators under forskolin, primary screen, cell-based, PC12, CRE-LacZ reporter, forskolin-stimulated (AID 1146).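 Note: PC12 cells with 6xCRE LacZ reporter stimulated by forskolin 10 µM; beta-galactosidase reporter signal reflecting CREB driven transcription.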 Particulars: luminescence, 4.5 h, higher = more signal, called active from +8 up or from −8 down.
Experiment [15] concerns the target Streptavidin (Streptomyces avidinii) (UniProt P22629). As to the kind of experiment: streptavidin binders on small-molecule microarray, primary screen, artefact control for SMM compound annotation, biophysical, 635/667 nm fluorescence (AID 1147).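 Note: signal reflects streptavidin binding to arrayed compounds as a control protein.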 The following applies: streptavidin binding, higher = more signal.
A short description of experiment [16]: small-molecule binders of probe aInhba, primary screen, biochemical, small-molecule microarray, 635/667 nm fluorescence (AID 1148).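 Note: score merges 667nm spot fluorescence with signal-to-noise for antibody binding to printed compounds.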 The following applies: higher = more signal.
In experiment [17] the target is Torsin-1A (Homo sapiens) (UniProt O14656). As to the kind of experiment: torsin A binders from cell lysate, primary screen, small-molecule microarray, wild-type, 635/667 nm (AID 1149). Particulars: COS7 hTOR1A-WT lysate, 635 nm fluorescence, higher = more signal.
For experiment [18] the target is unchanged. As to the kind of experiment: small-molecule binders of mutant TOR1A in lysate, primary screen, cell lysate, small-molecule microarray, COS7 lysate, 635/667 nm fluorescence (AID 1150).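 Note: score pools 667 nm emission and signal to noise measuring lysate protein binding.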 The following applies: COS7 hTOR1A mutant lysate, 635 nm fluorescence, higher = more signal.
The test system of experiment [19] is Sonic hedgehog protein (Shh). Briefly: small-molecule binders of Shh protein, primary screen, biochemical, small-molecule microarray, 635/667 nm fluorescence (AID 1151).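 Note: Shh protein binding to compounds spotted on small-molecule microarray slides; score combines spot fluorescence intensity with signal-to-noise across triplicate slides.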 Particulars: small-molecule microarray binding, 635 nm fluorescence; higher = more signal.

Calls of active or inactive are those of the source. Unless noted, the rule behind the calls is not given here.

Chain of Torsin-1A (Homo sapiens) (O14656 whole entry, looked up): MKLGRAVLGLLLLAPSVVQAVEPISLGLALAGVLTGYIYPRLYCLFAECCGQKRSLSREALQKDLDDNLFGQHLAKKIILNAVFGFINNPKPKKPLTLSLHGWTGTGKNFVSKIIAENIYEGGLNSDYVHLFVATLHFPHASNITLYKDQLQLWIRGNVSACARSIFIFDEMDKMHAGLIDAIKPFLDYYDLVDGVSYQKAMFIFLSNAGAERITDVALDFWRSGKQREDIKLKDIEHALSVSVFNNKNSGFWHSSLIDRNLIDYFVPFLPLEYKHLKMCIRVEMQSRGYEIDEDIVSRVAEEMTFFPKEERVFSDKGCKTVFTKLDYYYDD
Chain of Fibroblast growth factor 2 (Homo sapiens) (P09038 whole entry, looked up): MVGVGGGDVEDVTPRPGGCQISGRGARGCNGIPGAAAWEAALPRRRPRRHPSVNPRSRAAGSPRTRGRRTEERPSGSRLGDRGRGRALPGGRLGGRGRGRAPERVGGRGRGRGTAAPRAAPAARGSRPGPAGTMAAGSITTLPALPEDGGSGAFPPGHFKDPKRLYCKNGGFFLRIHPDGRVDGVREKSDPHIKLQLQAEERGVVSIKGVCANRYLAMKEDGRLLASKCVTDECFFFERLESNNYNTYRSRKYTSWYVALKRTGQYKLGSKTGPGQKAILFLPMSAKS
Chain of Follistatin (Homo sapiens) (P19883 whole entry, looked up): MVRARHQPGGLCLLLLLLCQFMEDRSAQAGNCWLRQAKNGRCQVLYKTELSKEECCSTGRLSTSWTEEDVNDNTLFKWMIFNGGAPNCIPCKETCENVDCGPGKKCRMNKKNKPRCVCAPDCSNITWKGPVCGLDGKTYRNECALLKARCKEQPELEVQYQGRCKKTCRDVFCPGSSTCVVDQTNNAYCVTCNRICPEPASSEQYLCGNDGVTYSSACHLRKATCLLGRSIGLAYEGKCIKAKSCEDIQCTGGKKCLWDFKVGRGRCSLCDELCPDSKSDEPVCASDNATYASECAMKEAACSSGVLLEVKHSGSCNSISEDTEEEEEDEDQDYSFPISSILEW
Chain of Focal adhesion kinase 1 (Homo sapiens) (Q05397 whole entry, looked up): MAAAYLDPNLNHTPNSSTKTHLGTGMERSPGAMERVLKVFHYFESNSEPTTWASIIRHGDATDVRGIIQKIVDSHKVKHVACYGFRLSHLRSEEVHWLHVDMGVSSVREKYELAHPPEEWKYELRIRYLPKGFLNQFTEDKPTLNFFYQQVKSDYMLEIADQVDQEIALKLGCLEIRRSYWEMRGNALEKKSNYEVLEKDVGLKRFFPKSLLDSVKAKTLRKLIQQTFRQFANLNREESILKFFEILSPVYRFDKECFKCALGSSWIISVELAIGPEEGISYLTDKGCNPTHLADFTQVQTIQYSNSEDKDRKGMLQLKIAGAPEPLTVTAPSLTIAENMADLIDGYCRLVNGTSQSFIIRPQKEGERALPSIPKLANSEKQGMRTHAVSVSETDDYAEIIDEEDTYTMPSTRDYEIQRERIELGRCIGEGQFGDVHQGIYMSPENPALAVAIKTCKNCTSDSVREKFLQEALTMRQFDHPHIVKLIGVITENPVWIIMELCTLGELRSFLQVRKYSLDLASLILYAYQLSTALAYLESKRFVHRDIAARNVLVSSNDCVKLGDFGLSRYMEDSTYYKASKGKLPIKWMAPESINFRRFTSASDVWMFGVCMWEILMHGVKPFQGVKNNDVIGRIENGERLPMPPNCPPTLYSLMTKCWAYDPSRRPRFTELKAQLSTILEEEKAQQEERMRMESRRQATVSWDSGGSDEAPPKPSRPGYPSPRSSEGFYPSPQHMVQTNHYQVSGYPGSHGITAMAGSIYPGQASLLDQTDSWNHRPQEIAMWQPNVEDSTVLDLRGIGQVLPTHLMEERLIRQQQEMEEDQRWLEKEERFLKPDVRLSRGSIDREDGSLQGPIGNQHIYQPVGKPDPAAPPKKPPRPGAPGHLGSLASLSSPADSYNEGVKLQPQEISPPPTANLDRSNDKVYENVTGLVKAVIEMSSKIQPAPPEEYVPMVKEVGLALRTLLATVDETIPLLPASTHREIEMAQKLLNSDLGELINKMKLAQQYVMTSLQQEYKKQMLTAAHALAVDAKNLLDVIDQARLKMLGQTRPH
Chain of Luciferin 4-monooxygenase (Photinus pyralis) (P08659 whole entry, looked up): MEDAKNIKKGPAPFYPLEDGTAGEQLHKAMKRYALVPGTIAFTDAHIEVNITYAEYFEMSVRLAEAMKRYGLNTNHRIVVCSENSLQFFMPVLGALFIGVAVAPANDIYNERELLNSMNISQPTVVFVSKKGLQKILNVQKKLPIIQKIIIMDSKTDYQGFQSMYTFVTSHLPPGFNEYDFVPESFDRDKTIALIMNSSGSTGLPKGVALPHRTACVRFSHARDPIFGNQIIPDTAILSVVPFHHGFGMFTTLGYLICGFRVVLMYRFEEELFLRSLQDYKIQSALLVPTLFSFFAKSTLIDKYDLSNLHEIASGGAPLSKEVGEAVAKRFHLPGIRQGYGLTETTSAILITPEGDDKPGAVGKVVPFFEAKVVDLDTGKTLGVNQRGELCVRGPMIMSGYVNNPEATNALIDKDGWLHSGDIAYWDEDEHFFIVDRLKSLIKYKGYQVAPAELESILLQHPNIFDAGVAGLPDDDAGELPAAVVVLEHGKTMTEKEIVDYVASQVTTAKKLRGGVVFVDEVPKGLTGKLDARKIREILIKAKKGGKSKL
Chain of Streptavidin (Streptomyces avidinii) (P22629 whole entry, looked up): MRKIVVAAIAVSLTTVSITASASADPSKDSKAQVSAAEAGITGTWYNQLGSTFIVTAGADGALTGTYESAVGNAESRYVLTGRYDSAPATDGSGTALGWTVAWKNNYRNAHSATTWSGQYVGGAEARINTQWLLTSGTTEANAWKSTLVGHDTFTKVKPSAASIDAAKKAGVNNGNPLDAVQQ

Turning to `C=CCN1Cc2ccccc2C[C@]2(N=C(c3ccc(OCCCO)cc3)O[C@@H]2c2ccccc2)C1=O`, the composite z-score in experiment [1] was 1.66; in experiment [2], 1.12; in experiment [3], 0.692; in experiment [4], 0.441; in [5], 1.36; in experiment [6], 1.76. Besides, the composite z-score in the experiment on Lefty1 was 0.706; in experiment [8], 0.436; in experiment [10], 0.469; in [15], -0.138; in [16], 0.167; with Torsin-1A (Homo sapiens) [17], 0.821. The composite z-score in the experiment with Torsin-1A (Homo sapiens) [18] amounted to 1.15; in [19], 1.81. For the same molecule, the z-score was 1.21 in experiment [7]; -1.87 (inactive) in experiment [9]; -4.28 (inactive) in experiment [11]; -0.066 (inactive) in [12]; 1.64 (inactive) in [13]; -1.28 (inactive) in experiment [14].

Consider `COc1cc(CO)cc(I)c1O[C@H]1C=C(C(=O)NCCO)C[C@@H](N(CCc2cccc(F)c2)C(=O)CCC2CCCC2)[C@@H]1O`, for which the composite z-score in experiment [1] was 2.62; in experiment [2], 1.19; in experiment [3] it was 0.218; in [4] it was 0.819; in experiment [5], 1.46; in experiment [6], 1.76. Besides, the composite z-score was found to be 1.49 with Lefty1; 0.524 in experiment [8]; 1.38 in [10]; 0.628 in [15]; 0.0872 in [16]; 0.727 in the experiment with Torsin-1A (Homo sapiens) [17]. Also, the results for the composite z-score (in the experiment with Torsin-1A (Homo sapiens) [18]; in [19]) were 1.26 and 1.89, respectively. Moreover, the z-score in [7] is -0.172; in experiment [9], 1.38 (inactive); in experiment [11] it was -6.09 (inactive); in experiment [12] it was -0.986 (inactive); in [13], 6.93 (inactive); in experiment [14], -0.374 (inactive).

`CC(=O)NCCCC[C@@H]1NC(=O)[C@@H]2C[C@H](C(=O)NCc3ccc(F)cc3)[C@H](c3ccc(O)cc3)N2C1=O`: the composite z-score was found to be 2.04 in experiment [1]; 0.582 in experiment [2]; 0.244 in experiment [3]; 0.754 in experiment [4]; 1.33 in experiment [5]; 1.22 in experiment [6]. The composite z-score was 0.889 in the experiment with Lefty1; 0.182 in [8]; 0.0547 in experiment [10]; 0.0542 in experiment [15]; -0.176 in experiment [16]; 0.821 with Torsin-1A (Homo sapiens) [17]. Moreover, the composite z-score stood at 0.524 in the experiment with Torsin-1A (Homo sapiens) [18] and 1.56 in experiment [19]. Moreover, the z-score is 0.329 in experiment [7]; -0.333 (inactive) in [9]; -0.395 (inactive) in experiment [11]; 0.587 (inactive) in [12]; 0.431 (inactive) in experiment [13]; 0.158 (inactive) in experiment [14].

Take `COCCOC(=O)N1C(=O)[C@@]2(c3cc(C#CCC(C(=O)OC)C(=O)OC)ccc31)[C@H](c1ccccc1OCCO)N1[C@H](c3ccccc3)[C@H](c3ccccc3)OC(=O)[C@H]1[C@@H]2C(=O)Nc1nc2ccccc2s1`: the composite z-score in experiment [1] came out at 2.04; in experiment [2], 0.946; in experiment [3], 0.767; in experiment [4], 0.945; in experiment [5], 1.16; in [6] it was 1.58. Also, the composite z-score with Lefty1 turned out to be 1.55; in experiment [8] it was 0.577; in [10], 0.964; in experiment [15] it was 0.129; in experiment [16], 0.135; with Torsin-1A (Homo sapiens) [17] it was 0.983. Further, the composite z-score is 1.08 with Torsin-1A (Homo sapiens) [18] and 1.49 in experiment [19]. Besides, the z-score in experiment [7] is -1.64; in experiment [9], -2.57 (inactive); in experiment [11] it was -2.67 (inactive); in [12] it was -1.9 (inactive); in experiment [13], -0.375 (inactive); in [14], -0.705 (inactive).

With `COc1ccc([Si](C)(C)[C@@H]2[C@@H](CCO)O[C@]3(C(=O)N(Cc4cccc(N5CCCCC5=O)c4)c4ccccc43)[C@H]2C)cc1`, the composite z-score worked out at 0.49 in experiment [1]; 1.17 in experiment [2]; 0.0366 in [3]; 0.825 in experiment [4]; 1.01 in [5]; 0.885 in experiment [6]. Besides, the composite z-score in the experiment with Lefty1 is 0.883; in [8], 0.746; in [10], -0.0438; in [15], -0.276; in [16] it was -0.024; in the experiment with Torsin-1A (Homo sapiens) [17], 0.38. Besides, the composite z-score in the experiment with Torsin-1A (Homo sapiens) [18] turned out to be 0.965; in [19], 1.27. The z-score in [7] was -0.425; in experiment [9], -0.724 (inactive); in [11], -7.9 (inactive); in experiment [12] it was 0.671 (inactive); in experiment [13] it was 15.5 (active); in experiment [14] it was 0.456 (inactive).

(Values after PubChem BioAssay.)
